Results published in publication PMC7862700, “An all-to-all approach to the identification of sequence-specific readers for epigenetic DNA modifications on cytosine”.

Columns and labels:
Assay in all cases: DAPPL (digital affinity profiling via proximity ligation, sequencing); 10 mM Tris-HCl pH 7.5, 50 mM NaCl, 1 mM DTT, 4% glycerol, room temperature, 30 min; GST-TFs on glutathione beads, 16-mer random dsDNA library, 0.1% formaldehyde crosslink after washing; high values mean tight binding
FLI1 = molecular target: T1, FLI1 (Homo sapiens, UniProt Q01543 1-452); conditions: protein: recombinant; tags: N-terminal GST; dsDNA, one strand shown
T1 sequence: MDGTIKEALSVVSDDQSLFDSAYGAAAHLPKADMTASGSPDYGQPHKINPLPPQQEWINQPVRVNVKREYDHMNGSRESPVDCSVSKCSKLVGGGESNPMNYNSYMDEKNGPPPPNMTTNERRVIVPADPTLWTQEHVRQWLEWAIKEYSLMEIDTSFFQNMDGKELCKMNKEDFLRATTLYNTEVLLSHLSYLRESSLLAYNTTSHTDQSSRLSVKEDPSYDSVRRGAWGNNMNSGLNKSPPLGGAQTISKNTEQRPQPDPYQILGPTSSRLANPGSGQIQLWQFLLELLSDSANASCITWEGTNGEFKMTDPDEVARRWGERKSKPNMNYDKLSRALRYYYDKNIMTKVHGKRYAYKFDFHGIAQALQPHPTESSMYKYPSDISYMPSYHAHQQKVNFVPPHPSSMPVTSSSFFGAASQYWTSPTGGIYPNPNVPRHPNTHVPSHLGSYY
Summary of the method: (§1)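 Pools of DNA-barcoded human transcription factors, expressed in yeast as GST fusions on glutathione beads and combined with a tag-only sample, were incubated with 200 nmole of a 16-mer random double-stranded DNA library. Incubation took 30 min at room temperature in Tris/NaCl/DTT/glycerol buffer and was followed by washing, 0.1% formaldehyde crosslinking, proximity ligation (BsaI/T4 ligase, 1 h, 37 °C), PCR amplification and sequencing on an Illumina NextSeq500. Binding signal is the ratio of a hexamer's read frequency for a factor to its frequency for the tag-only sample.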

ELK1 = molecular target: T2, ELK1 (Homo sapiens, UniProt P19419 1-428); conditions: protein: recombinant; tags: N-terminal GST; dsDNA, one strand shown
T2 sequence: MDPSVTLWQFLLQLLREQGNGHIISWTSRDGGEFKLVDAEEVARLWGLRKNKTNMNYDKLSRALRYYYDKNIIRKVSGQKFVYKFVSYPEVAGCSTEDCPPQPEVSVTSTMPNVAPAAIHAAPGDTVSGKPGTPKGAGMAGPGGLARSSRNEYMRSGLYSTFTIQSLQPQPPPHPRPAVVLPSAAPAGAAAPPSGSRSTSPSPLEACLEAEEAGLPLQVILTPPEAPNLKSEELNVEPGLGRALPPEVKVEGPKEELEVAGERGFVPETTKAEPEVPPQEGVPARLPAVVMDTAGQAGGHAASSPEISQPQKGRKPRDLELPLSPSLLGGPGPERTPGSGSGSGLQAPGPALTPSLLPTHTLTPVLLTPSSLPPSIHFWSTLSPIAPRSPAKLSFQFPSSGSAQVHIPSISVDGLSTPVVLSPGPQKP
Summary of the method: as §1

GABPA = molecular target: T3, GABPA (Homo sapiens, UniProt Q06546 1-454); conditions: protein: recombinant; tags: N-terminal GST; dsDNA, one strand shown
T3 sequence: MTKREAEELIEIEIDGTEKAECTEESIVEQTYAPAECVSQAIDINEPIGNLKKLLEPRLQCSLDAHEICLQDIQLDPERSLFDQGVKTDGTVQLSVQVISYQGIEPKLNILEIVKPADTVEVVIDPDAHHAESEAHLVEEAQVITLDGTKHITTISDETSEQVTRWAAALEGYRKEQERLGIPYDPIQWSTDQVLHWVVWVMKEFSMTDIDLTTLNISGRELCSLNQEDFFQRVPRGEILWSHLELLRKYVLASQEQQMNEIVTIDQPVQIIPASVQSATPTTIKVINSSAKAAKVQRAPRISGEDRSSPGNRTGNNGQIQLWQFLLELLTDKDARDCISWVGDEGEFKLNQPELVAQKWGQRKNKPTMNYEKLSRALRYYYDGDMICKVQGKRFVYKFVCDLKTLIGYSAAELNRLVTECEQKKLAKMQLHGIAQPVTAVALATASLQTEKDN
Summary of the method: as §1

ERG = molecular target: T4, ERG (Homo sapiens, UniProt P11308 1-479); conditions: protein: recombinant; tags: N-terminal GST; dsDNA, one strand shown
T4 sequence: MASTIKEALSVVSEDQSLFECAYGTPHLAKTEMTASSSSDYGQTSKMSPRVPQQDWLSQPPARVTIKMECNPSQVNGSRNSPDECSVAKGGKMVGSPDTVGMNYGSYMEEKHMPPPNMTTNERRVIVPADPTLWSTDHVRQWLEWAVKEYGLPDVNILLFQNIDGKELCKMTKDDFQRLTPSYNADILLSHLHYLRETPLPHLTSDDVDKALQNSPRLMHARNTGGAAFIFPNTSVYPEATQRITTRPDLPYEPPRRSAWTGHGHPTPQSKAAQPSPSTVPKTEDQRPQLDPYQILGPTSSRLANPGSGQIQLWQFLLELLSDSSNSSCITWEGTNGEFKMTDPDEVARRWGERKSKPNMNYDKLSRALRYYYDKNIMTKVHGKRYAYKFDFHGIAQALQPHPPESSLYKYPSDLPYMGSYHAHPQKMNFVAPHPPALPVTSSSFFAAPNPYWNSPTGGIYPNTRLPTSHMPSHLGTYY
Summary of the method: as §1

ELF1 = ELF1 (Homo sapiens, UniProt P32519 1-619); conditions: protein: recombinant; tags: N-terminal GST; dsDNA, one strand shown
Sequence of ELF1 (P32519 whole entry): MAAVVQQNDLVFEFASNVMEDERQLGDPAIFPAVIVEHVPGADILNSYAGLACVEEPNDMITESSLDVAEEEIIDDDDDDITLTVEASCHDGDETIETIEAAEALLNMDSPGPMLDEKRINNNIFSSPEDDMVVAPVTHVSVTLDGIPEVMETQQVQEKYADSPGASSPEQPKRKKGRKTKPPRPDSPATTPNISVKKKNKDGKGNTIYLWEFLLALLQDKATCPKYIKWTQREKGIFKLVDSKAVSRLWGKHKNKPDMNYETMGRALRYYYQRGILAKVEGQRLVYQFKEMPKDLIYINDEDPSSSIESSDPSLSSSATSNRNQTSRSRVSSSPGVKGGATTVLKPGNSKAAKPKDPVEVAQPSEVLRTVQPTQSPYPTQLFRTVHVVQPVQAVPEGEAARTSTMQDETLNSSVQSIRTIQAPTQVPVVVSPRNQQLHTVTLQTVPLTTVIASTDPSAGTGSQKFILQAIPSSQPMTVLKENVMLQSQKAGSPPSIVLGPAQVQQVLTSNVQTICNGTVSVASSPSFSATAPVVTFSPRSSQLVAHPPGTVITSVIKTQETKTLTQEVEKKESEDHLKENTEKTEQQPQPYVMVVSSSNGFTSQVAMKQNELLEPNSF
Summary of the method: as §1

EHF = molecular target: T5, EHF (Homo sapiens, UniProt Q9NZC4 1-300); conditions: protein: recombinant; tags: N-terminal GST; dsDNA, one strand shown
T5 sequence: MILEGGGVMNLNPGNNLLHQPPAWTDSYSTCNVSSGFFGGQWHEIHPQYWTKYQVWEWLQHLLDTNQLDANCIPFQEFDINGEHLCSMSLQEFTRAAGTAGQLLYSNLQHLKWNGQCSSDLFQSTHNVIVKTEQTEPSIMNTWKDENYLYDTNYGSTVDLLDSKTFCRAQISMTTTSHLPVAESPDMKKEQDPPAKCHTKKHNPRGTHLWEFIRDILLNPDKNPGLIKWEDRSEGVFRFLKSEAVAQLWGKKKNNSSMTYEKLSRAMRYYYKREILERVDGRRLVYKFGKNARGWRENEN
Summary of the method: as §1

SPI1 = SPI1 (Homo sapiens, UniProt P17947 1-270); conditions: protein: recombinant; tags: N-terminal GST; dsDNA, one strand shown
Summary of the method: as §1

SPIB = SPIB (Homo sapiens, UniProt Q01892 1-262); conditions: protein: recombinant; tags: N-terminal GST; dsDNA, one strand shown
Sequence of SPIB (Q01892 whole entry): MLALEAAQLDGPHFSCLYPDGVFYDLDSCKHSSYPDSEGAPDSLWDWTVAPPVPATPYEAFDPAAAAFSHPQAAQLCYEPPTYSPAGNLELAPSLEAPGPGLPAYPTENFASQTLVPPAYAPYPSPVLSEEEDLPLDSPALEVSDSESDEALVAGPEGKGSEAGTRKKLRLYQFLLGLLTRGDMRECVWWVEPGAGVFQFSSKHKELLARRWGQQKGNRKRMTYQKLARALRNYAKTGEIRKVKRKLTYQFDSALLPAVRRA
Summary of the method: as §1

FEV = molecular target: T6, FEV (Homo sapiens, UniProt Q99581 1-238); conditions: protein: recombinant; tags: N-terminal GST; dsDNA, one strand shown
T6 sequence: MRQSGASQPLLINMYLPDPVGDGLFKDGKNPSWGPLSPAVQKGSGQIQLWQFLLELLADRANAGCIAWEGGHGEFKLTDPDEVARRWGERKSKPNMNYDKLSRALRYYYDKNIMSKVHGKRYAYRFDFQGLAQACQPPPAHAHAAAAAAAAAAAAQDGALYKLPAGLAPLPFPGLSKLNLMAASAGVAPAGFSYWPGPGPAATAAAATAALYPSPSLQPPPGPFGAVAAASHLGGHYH
Summary of the method: as §1

ETV5 = ETV5 (Homo sapiens, UniProt P41161 1-510); conditions: protein: recombinant; tags: N-terminal GST; dsDNA, one strand shown
Sequence of ETV5 (P41161 whole entry): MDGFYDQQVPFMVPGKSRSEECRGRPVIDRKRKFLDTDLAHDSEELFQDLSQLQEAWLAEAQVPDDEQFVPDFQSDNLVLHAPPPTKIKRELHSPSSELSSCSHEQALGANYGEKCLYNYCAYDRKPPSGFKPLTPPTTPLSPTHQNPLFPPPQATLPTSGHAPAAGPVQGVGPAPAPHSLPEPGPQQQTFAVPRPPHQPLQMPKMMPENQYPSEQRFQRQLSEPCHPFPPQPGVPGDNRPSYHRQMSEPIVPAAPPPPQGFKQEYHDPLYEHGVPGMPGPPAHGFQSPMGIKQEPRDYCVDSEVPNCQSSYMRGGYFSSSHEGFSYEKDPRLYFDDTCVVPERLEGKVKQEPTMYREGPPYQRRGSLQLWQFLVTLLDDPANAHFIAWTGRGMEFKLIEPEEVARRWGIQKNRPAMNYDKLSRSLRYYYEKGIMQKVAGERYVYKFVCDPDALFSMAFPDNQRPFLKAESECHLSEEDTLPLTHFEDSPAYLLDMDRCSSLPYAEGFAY
Summary of the method: as §1

HSF1 = HSF1 (Homo sapiens, UniProt Q00613 1-529); conditions: protein: recombinant; tags: N-terminal GST; chain copies: 3; dsDNA, one strand shown
Sequence of HSF1 (Q00613 whole entry): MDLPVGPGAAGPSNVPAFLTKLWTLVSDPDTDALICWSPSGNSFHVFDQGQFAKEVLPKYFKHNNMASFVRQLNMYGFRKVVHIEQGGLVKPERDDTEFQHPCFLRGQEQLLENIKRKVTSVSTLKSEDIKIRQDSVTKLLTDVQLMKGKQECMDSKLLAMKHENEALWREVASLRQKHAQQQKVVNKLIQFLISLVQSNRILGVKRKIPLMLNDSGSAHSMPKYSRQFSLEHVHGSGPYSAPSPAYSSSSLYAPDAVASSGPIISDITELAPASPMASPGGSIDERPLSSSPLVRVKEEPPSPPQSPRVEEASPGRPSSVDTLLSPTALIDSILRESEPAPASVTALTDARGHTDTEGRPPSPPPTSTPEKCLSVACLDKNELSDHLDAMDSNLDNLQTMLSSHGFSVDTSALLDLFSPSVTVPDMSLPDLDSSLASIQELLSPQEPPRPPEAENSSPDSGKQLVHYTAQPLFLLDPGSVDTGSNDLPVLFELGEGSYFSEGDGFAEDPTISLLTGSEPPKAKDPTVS
Summary of the method: as §1

SPIC = molecular target: T7, SPIC (Homo sapiens, UniProt Q8N5J4 1-248); conditions: protein: recombinant; tags: N-terminal GST; dsDNA, one strand shown
T7 sequence: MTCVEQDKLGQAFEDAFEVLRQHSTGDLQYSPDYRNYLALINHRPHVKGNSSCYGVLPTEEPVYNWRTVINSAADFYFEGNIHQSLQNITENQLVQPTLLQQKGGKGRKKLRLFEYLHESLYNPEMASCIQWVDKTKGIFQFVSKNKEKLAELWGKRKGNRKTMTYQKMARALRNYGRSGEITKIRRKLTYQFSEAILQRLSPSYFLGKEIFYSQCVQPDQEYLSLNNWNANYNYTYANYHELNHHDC
Summary of the method: as §1

ELF4 = ELF4 (Homo sapiens, UniProt Q99607 1-663); conditions: protein: recombinant; tags: N-terminal GST; dsDNA, one strand shown
Sequence of ELF4 (Q99607 whole entry): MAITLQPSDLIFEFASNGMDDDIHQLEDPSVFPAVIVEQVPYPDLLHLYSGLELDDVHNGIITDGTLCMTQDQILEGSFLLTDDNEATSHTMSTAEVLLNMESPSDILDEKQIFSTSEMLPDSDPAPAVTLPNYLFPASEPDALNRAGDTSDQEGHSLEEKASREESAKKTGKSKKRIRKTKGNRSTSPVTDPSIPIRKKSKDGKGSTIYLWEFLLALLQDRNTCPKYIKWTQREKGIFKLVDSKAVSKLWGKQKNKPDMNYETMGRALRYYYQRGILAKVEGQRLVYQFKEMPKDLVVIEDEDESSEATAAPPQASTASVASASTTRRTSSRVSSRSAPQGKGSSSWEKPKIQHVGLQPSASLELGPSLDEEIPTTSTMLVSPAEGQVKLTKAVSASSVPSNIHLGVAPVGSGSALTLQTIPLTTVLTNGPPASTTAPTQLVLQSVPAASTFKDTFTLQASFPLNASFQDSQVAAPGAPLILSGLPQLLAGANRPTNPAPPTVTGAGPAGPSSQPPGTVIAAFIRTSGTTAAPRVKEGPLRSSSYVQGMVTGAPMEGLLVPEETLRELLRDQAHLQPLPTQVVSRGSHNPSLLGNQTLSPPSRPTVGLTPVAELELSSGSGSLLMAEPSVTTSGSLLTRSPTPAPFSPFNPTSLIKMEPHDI
Summary of the method: as §1

ELK4 = molecular target: T8, ELK4 (Homo sapiens, UniProt P28324-2 1-405); conditions: protein: recombinant; tags: N-terminal GST; dsDNA, one strand shown
T8 sequence: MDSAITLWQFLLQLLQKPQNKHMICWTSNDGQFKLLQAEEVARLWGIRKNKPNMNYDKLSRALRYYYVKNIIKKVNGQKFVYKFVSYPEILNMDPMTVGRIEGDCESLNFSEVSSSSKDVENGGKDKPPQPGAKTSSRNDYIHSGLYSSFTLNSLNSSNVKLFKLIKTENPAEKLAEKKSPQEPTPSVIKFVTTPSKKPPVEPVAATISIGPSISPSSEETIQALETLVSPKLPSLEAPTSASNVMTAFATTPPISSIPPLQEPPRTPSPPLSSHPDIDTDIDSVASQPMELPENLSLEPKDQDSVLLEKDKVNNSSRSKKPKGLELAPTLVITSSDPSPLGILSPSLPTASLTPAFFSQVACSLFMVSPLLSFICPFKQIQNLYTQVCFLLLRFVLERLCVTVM
Summary of the method: as §1

ETV2 = molecular target: T9, ETV2 (Homo sapiens, UniProt O00321 1-342); conditions: protein: recombinant; tags: N-terminal GST; dsDNA, one strand shown
T9 sequence: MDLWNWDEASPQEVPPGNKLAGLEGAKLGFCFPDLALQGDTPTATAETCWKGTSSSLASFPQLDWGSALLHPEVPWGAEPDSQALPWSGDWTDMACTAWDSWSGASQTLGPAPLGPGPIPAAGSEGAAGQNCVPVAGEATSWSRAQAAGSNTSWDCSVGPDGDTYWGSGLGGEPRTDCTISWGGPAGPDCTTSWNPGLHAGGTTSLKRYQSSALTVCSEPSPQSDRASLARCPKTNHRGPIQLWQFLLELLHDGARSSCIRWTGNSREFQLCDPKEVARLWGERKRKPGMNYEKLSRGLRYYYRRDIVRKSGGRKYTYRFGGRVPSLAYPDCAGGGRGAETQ
Summary of the method: as §1

ELF3 = molecular target: T10, ELF3 (Homo sapiens, UniProt P78545 1-371); conditions: protein: recombinant; tags: N-terminal GST; dsDNA, one strand shown
T10 sequence: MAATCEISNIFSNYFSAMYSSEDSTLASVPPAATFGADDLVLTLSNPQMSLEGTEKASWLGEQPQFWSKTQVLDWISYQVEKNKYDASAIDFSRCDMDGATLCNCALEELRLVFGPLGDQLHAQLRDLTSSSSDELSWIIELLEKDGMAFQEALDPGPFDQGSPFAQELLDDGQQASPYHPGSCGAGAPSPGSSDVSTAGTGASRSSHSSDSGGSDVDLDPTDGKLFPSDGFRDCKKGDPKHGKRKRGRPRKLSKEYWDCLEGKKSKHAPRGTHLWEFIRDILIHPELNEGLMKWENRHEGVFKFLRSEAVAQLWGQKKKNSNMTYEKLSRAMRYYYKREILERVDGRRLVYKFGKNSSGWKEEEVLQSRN
Summary of the method: as §1

CRX = CRX (Homo sapiens, UniProt O43186 1-299); conditions: protein: recombinant; tags: N-terminal GST; dsDNA, one strand shown
Sequence of CRX (O43186 whole entry): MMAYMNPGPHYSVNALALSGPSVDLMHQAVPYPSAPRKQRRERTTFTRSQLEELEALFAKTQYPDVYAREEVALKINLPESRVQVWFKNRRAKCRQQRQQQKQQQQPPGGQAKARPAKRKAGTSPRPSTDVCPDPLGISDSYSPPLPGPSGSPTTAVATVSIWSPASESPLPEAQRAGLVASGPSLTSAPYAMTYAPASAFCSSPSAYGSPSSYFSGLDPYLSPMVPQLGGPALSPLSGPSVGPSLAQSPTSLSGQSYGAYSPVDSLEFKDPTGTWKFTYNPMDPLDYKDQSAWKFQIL
Summary of the method: as §1

ETV1 = ETV1 (Homo sapiens, UniProt P50549 1-477); conditions: protein: recombinant; tags: N-terminal GST; dsDNA, one strand shown
Sequence of ETV1 (P50549 whole entry): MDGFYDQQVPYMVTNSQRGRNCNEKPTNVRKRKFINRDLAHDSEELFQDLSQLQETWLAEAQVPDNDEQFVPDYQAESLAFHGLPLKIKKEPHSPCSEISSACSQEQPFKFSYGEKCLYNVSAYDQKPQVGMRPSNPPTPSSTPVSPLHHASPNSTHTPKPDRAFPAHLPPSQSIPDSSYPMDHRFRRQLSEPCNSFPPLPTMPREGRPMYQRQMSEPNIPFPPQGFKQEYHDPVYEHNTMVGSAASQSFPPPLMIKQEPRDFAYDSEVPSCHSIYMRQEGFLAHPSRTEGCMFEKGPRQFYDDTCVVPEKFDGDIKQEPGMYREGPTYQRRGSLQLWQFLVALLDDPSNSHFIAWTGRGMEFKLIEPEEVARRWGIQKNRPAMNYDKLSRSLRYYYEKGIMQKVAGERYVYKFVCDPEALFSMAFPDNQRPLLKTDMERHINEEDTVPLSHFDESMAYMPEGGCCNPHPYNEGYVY
Summary of the method: as §1

Sequence: TCAATT
- binding signal (FLI1): 1.09 fold enrichment (6-mer frequency, TF over GST control)
- binding signal (ELK1): 1.06 fold enrichment (6-mer frequency, TF over GST control)
- binding signal (GABPA): 1.19 fold enrichment (6-mer frequency, TF over GST control)
- binding signal (ERG): 1.16 fold enrichment (6-mer frequency, TF over GST control)
- binding signal (ELF1): 1.16 fold enrichment (6-mer frequency, TF over GST control)
- binding signal (EHF): 1.12 fold enrichment (6-mer frequency, TF over GST control)
- binding signal (SPI1): 1.18 fold enrichment (6-mer frequency, TF over GST control)
- binding signal (SPIB): 1.29 fold enrichment (6-mer frequency, TF over GST control)
- binding signal (FEV): 1.16 fold enrichment (6-mer frequency, TF over GST control)
- binding signal (ETV5): 1.21 fold enrichment (6-mer frequency, TF over GST control)
- binding signal (HSF1): 1.1 fold enrichment (6-mer frequency, TF over GST control)
- binding signal (SPIC): 1.14 fold enrichment (6-mer frequency, TF over GST control)
- binding signal (ELF4): 1.18 fold enrichment (6-mer frequency, TF over GST control)
- binding signal (ELK4): 1.08 fold enrichment (6-mer frequency, TF over GST control)
- binding signal (ETV2): 1.24 fold enrichment (6-mer frequency, TF over GST control)
- binding signal (ELF3): 1.12 fold enrichment (6-mer frequency, TF over GST control)
- binding signal (CRX): 1.17 fold enrichment (6-mer frequency, TF over GST control)
- binding signal (ETV1): 1.14 fold enrichment (6-mer frequency, TF over GST control)
